# Data as given in ChEMBL document CHEMBL3988442, “University of Dundee, Small-Polar-MMV Screening Library” (2021).
# The campaign covered roughly 48,000 compounds. About 13,000 (27%) showed an effect of 50% or more. Some of the results follow.
# Test system: Wolbachia pipientis
# Assay: Anti-Wolbachia Cell-Based Screen
# Type: functional
# Set-up: scale not given: in the data most compounds retested in dose-response had high values
# Conditions: 5 µM
row,SMILES,Percent Effect
1,Cc1nc(N(C)CCCc2nccn2C)c2nc(C)oc2n1,-2.669%
2,CCCc1c(C(=O)N2CCN(c3cnccn3)CC2)cnn1C,10.15%
3,Cc1ccccc1C1CCCN(C(=O)c2c[nH]c(=O)c(Cl)c2)C1 (stereo unspecified),0.979%
4,O=C(N[C@@H]1CN(Cc2ccco2)[C@@H]2CCCO[C@@H]21)c1cscn1,106.9%
5,CCC(CC)C(=O)N1CCN(Cc2cc(-c3ccncc3)nn2C)CC1,102.3%
6,O=C(c1cc(C2CC2)[nH]n1)N1CCN(Cc2ccsc2)CC1,-9.211%
7,Cc1ccc(C(=O)NCCCNS(C)(=O)=O)cc1C,117.8%
8,O=C1CC(NS(=O)(=O)N2CCOCC2)CN1CCc1ccccc1 (stereo unspecified),3.785%
9,CCOCCC(=O)Nc1cc(C)cnc1OC,1.473%
10,COCCOCC(=O)NC(C#N)c1c(F)cccc1Cl (stereo unspecified),-1.788%
11,O=C(Cn1cc(-c2ccccc2)cn1)N1CCNC1=O,110%
12,CCN(C(C)=O)c1nc(CN2CCCCC2Cn2cncn2)cs1 (stereo unspecified),113.4%
13,COCCN1CCOCC12CCN(c1ccc(C#N)cc1)CC2.O=C(O)C(F)(F)F,1.624%
14,Cc1nn(CC(C)C)c(N(C)C)c1CNCc1cccc2c1OCO2,0.06204%
15,CCCN(C)CC1CCN(c2ccc(Br)c(C)n2)C1 (stereo unspecified),-15.16%
16,Cc1cccc(-c2noc([C@@H]3C[C@@H](O)CN3C3CCOCC3)n2)c1,-7.928%
17,Cc1cccc(C(=O)Nc2cccc3c2CCCC3)n1,-12.03%
18,O=C(O)c1ccc2c(CN3CCOCC3)c[nH]c2c1,6.765%
19,CC1CN(C)CCN1C(=O)c1cccn1Cc1cccs1 (stereo unspecified),-1.596%
20,COc1cccc(N2CCN(Cc3ccc4occc4c3)CC2=O)c1,113.8%
21,Cc1cc(C)n(CC2CCCN2C(=O)CCc2cscn2)n1 (stereo unspecified),-3.871%
22,CC(C)Oc1cccc(Cc2nc3c([nH]2)CCCNC3=O)c1,11.57%

row,SMILES,Percent Effect
1,CCn1ccnc1CN1CCCC(CO)(Cc2cccc(Cl)c2)C1 (stereo unspecified),-3.247%
2,Cc1nc2ccccc2n1Cc1cc(C(=O)N(C)C2CCOCC2)no1,169.5%
3,Cc1oc(C)c(C(=O)NS(=O)(=O)c2ccc3c(c2)OCCCO3)c1C,0.6682%
4,O=C(NS(=O)(=O)c1ccc2c(c1)OCCO2)c1ccc(Br)cc1F,-2.402%
5,COCCCNC(=O)c1cc(-c2cnc(N(C)C)nc2)cn1CC1CC1.O=C(O)C(F)(F)F,117.6%
6,COc1ccc(CN(Cc2cncn2C)CC2CCCO2)cc1.O=C(O)CC(O)(CC(=O)O)C(=O)O (stereo unspecified),108.8%
7,Cc1ccc(C(=O)NCC(O)CN2CCCC2=O)c(C)c1 (stereo unspecified),-3.657%
8,Cc1nnc2n1CCN(C(=O)COCCOc1ccccc1)C2,6.355%
9,CCOc1ncccc1C(=O)Nc1c(C)cnn1CC1CC1,12.64%
10,Cc1nc2c(c(=O)n1C)CCN(C(=O)Cn1cccc1)CC2,14.88%
11,CCC(CC)(CNC(=O)OC(C)(C)C)NC(=O)c1cnccn1,8.305%
12,CS(=O)(=O)CCC(=O)Nc1cnn(-c2ccccc2Cl)c1,3.918%
13,CC(C)N1CCOCC2(CN(Cc3nccs3)CCO2)C1.O=C(O)C(F)(F)F.O=C(O)C(F)(F)F (stereo unspecified),13.74%
14,CCc1nnsc1C(=O)N(C)Cc1ccco1,13.36%
15,CN1C(=O)CCc2cc(NC(=O)C3CCCC3)ccc21,-13.79%
16,CC(C)c1noc(CC[C@@H]2CCCN3CCCC[C@H]23)n1,17.3%
17,Cc1cn([C@H]2CCNC[C@]2(C)O)c(=O)[nH]c1=O,91.37%
18,Cc1cnn(CC2CN(c3ncnc4ccccc34)CCO2)c1 (stereo unspecified),-26.67%
19,Nc1nc(N2CCCCC2)ncc1C(=O)NCc1ccc(F)c(Cl)c1,94.05%
20,COC(=O)c1ccc(S(=O)(=O)NC2CNC(=O)C2)cc1 (stereo unspecified),131%
21,C/N=C1/c2cc3cc(OC)ccc3n2CCN1Cc1ccccc1.Cl,86.74%
22,CC(=O)c1cccc(NS(=O)(=O)c2cc(C)c(C(=O)O)s2)c1,6.094%

row,SMILES,Percent Effect
1,O=C(COCC1CC1)N1CCCC(n2ccnc2)C1 (stereo unspecified),8.162%
2,Cc1csc(CCNC(=O)c2ccc(N(C)C)c(F)c2)n1,-10.73%
3,Cc1ccc(C(=O)N2CCCCC2c2[nH]ncc2S(C)(=O)=O)cn1 (stereo unspecified),107.9%
4,CC(C)c1noc(C(C)N2CCC(c3nc4ccccc4o3)CC2)n1 (stereo unspecified),1.795%
5,Cc1nc(-c2ccc(CC(=O)N3CCN(C(=O)C4CC4)CC3)cc2)cs1,16.03%
6,CCC(CO)N(Cc1cccc(-n2cccn2)c1)Cc1ccccn1 (stereo unspecified),-1.98%
7,O=C(O)C(F)(F)F.O=C(c1c[nH]cn1)N1CCC(F)(F)C2(CCN(c3cccc(F)c3)C2)C1 (stereo unspecified),-14.3%
8,O=S1(=O)C[C@@H]2[C@H](C1)N(Cc1cc(F)cc(F)c1)CCN2CCO,1.937%
9,O=C(Cc1ccc2c(c1)CCO2)N1CCCC(n2cccn2)C1 (stereo unspecified),-1.485%
10,COCCN(C)C[C@@H]1CN(C(=O)c2cccc(C#N)c2)C[C@@H]1CO,104.9%
11,CN1CCc2onc(CNc3ncccn3)c2C1.O=C(O)C(F)(F)F.O=C(O)C(F)(F)F,-12.85%
12,O=C(CCn1ccc2ccc(F)cc21)/N=c1\[nH]nc(C2CCCO2)s1 (stereo unspecified),105.1%
13,O=C(CCn1nc(C(=O)Nc2ccccc2)ccc1=O)Nc1nccs1,112.6%
14,O=C(NCCCn1cccn1)N1CCCC1c1ccncc1 (stereo unspecified),20.68%
15,CC(C)OC(=O)N1C[C@H]2CC[C@@H]1CN(C(=O)c1ccccc1)C2,-6.398%
16,NC(=O)NC(=O)CCn1ccc(-c2ccc(F)cc2)n1,-9.81%
17,O=C(O)C(F)(F)F.OCCOCc1ncn2c1CN(Cc1cccs1)CCC2,0.3209%
18,CC(=O)N1CCC1c1cc(NC2CCOCC2)nc(C)n1 (stereo unspecified),79.3%
19,O=C(CN1CCOCS1(=O)=O)NCCc1ccc(Cl)cc1,2.599%
20,Cc1nn(C)c(N(C)C)c1CNCc1cccc(CN(C)C(C)C)c1,4.552%
21,CC(CNCc1ccncc1)Oc1ccccn1.Cl (stereo unspecified),14.12%
22,COCCN1CCCC(C)(c2cc(O)[nH]n2)C1 (stereo unspecified),85%

row,SMILES,Percent Effect
1,CC(C)CN1C[C@@H]2CN(C(=O)c3cccn3C)C[C@@H]2C1=O,-8.322%
2,Cc1nc(N2CCOCC2)nc2c1COCC21CCN(CC(C)C)C1 (stereo unspecified),0.306%
3,Nc1nc2nc(C3CCCN(C(=O)c4cscn4)C3)ccc2s1 (stereo unspecified),-1.798%
4,CC(C)c1cnc(CN(C)C2CCN(CCn3cc(C#N)cn3)C2)o1 (stereo unspecified),95.34%
5,COCCN1CC(c2nc(CSC)no2)CCC1=O (stereo unspecified),7.021%
6,Cc1ccc(C(=O)N2C[C@@H]3CN(S(C)(=O)=O)CCO[C@@H]3C2)o1,-11.28%
7,Cc1ccc(-c2cn3c(n2)CO[C@@H](CNCc2cnn(C)c2)C3)cc1,12.36%
8,Cc1ncsc1CN1C[C@@H]2COC[C@]2(C(=O)NC(C)C)C1.O=C(O)C(F)(F)F,-19.77%
9,CCCN1CCN(C(=O)c2cccnc2-n2cncn2)CC1,5.341%
10,O=C(CCn1cncn1)NCC(c1ccco1)N1CCCC1 (stereo unspecified),144.5%
11,CNCc1cn(CC2CCN(Cc3cccs3)CC2)nn1,1.439%
12,CSc1nc(N)cc(N2C[C@@H]3CC[C@H](C2)N(CC2CC2)C3=O)n1,1.257%
13,Cc1ccc(NCCCNc2nccc(-c3cn(C)nc3C)n2)nc1,4.133%
14,CSC1(CNC(=O)c2cccc(-n3cccn3)c2)CCOCC1,126.6%
15,CCOC(=O)NC(=O)CSC(C)c1ccccc1F (stereo unspecified),4.048%
16,Cc1nc(N)cc(C2CCN2CCC(N)=O)n1 (stereo unspecified),67.17%
17,COCC(=O)NCCSCCOc1cccc(Br)c1,5.807%
18,CC(C)(C)c1n[nH]cc1CNC1CCC(OCC(F)(F)F)CC1.Cl (stereo unspecified),88.78%
19,Cn1cnnc1CN1CCC2(CCC(=O)N(Cc3ccccn3)C2)CC1,-8.652%
20,CCn1nc2c(cc1=O)CN(Cc1nnc(C3CC3)o1)CC2,14.78%
21,Cc1cc(C(=O)N2CCc3nc(N4CCCC4)nc(C)c3CC2)c(C)o1,102.5%
22,Cc1nc(CN2CCCn3cnc(COC(C)C)c3C2)cs1.O=C(O)C(F)(F)F,6.346%

row,SMILES,Percent Effect
1,CN(C)C(=O)N1C[C@@H]2CCCO[C@@H]2[C@H](N(C)Cc2ccco2)C1.O=C(O)C(F)(F)F,-2.152%
2,Cn1cccc1C(=O)N1CC[C@H]2[C@@H]1CCC(=O)N2CC1CC1,-7.905%
3,Cc1ccsc1-c1nccn1CCS(C)(=O)=O,-15.8%
4,CC1CN(C(=O)NCCn2ccnc2)CCO1 (stereo unspecified),-11.62%
5,CC(C)(C)NC(=O)CN1CCCN(Cc2ccc(C#N)cc2)CC1,13.98%
6,CC(C)Nc1nc2c(c(NC3CC3)n1)CN(C(=O)c1ccncc1)CC2,1.63%
7,Cn1cc(C2COC3(CCN(C(=O)Cc4ccccc4)CC3)C2)cn1 (stereo unspecified),95.06%
8,O=C1C[C@H]2[C@H](CCN2C(=O)c2ccno2)N1CC1CC1,88.14%
9,CC(NC(=O)NCCCN1CCCC1=O)c1ccc(Cl)s1 (stereo unspecified),5.893%
10,Cc1cc2nc(C(C)C)cc(N[C@H](C(N)=O)C(C)C)n2n1,-8.312%
11,NC(=O)C1CCN(C(C(=O)O)c2ccc(Cl)c(C(F)(F)F)c2)CC1 (stereo unspecified),-1.554%
12,CCCOc1ccc2ccccc2c1CN1CC[C@@]2(O)CCNC[C@H]2C1,3.118%
13,Cc1ccc(CN2CCc3onc(C(=O)NCCN(C)C)c3C2)o1.O=C(O)C(F)(F)F.O=C(O)C(F)(F)F,74.07%
14,Cc1cc(CN(Cc2ccccc2)CC(O)c2cccs2)on1 (stereo unspecified),-11.7%
15,Cn1ncc2cnn(CC(O)COc3cccc4[nH]ccc34)c2c1=O (stereo unspecified),26.41%
16,NCc1ccc(N2CCN(c3ncccn3)CC2)c(F)c1,3.698%
17,CNc1nc(C2CCCCN2C(=O)COC)nc2c1CN(C)CC2 (stereo unspecified),112%
18,CCCS(=O)(=O)N1C[C@@H]2CN(Cc3ccco3)CCO[C@@H]2C1.O=C(O)C(F)(F)F,4.107%
